# In the library only some 19% were active in any assay of this set; here they are far more common.
# IL-1B inflam inh – qHTS for Inhibitors of Inflammasome Signaling: IL-1-beta AlphaLISA Primary Screen. THP-1 LPS/ATP IL-1B secretion, AlphaLISA, 16 h; active compounds read low. activity change, % at 57.5 µM. hit rate 4.7% among 360,000; in the data active means activity change below about -50%; inconclusive means mostly about -30% to -49%
#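 Secreted IL-1B measured by AlphaLISA bead assay after 16 h compound exposure of THP-1 cells; compounds (final up to 57.5 uM) added 1 h before LPS (250 ng/mL) and ATP (1.25 mM) stimulation; lower signal means less secretion.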
# HT1080NT lethal – qHTS for induction of synthetic lethality in tumor cells producing 2HG: qHTS for the HT-1080-NT fibrosarcoma cell line. AID 686970, 2013. Potency, µM (top dose mostly 46.1 µM), for the others: at the top dose activity, negative = less viability, hits mostly cytotoxic. hit rate 1.6% among 360,000. HT-1080-NT fibrosarcoma viability, CellTiter-Glo ATP luminescence, 48 h;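 further: NT is the 2HG producing partner of a matched IDH1 knockdown line; potency means the concentration at half of the fitted maximal effect; 0% = DMSO-treated cells and -100% = media-only wells without cells; nearly all actives have a fitted effect of over 55% in size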
#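 Toxicity toward the 2HG-producing NT line was scored as %Activity, normalised to DMSO and no-cell wells, from CellTiter-Glo luminescence after 48 hours' treatment.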
# TDP1 cell noCPT – qHTS for Inhibitors of human tyrosyl-DNA phosphodiesterase 1 (TDP1): qHTS in cells in absence of CPT; DT40 Tdp1-/- hTDP1 cells, no CPT, ATP luminescence, 48 h; Potency, µM (highest dose often 46.2 µM), inactives show top-dose activity change, negative = growth inhibition, usual class: inhibitors; hit rate 15% among 420,000; further: potency means the concentration at half of the fitted maximal effect; nearly all actives have a fitted effect of over 55% in size
#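 Compound effects on proliferation are scored in DT40 Tdp1-/-;hTDP1 cells in the absence of CPT. ATP levels (CellTiter-Glo luminescence) are recorded after a ≥48 hr, 37 °C incubation.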
# HT1080 IDH1KD tx – qHTS for induction of synthetic lethality in tumor cells producing 2HG: qHTS for the HT-1080-IDH1KD cell line; hit rate 2% among 360,000; HT-1080 IDH1 knockdown viability, ATP luminescence, 48 h; Potency, µM (doses to about 46.1 µM), for the others: top-dose activity, negative = toxicity, actives largely listed as cytotoxic;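 further: potency means the concentration at half of the fitted maximal effect; 0% = DMSO wells and -100% = cell-free medium wells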
#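 Cytotoxicity counter-line: IDH1KD HT-1080, 48 h, CellTiter-Glo. Curves classed by r2, magnitude and activity.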
# TDP1 cell CPT – qHTS for Inhibitors of human tyrosyl-DNA phosphodiesterase 1 (TDP1): qHTS in cells in presence of CPT; chicken DT40 Tdp1-/-;hTDP1 cells + 20 nM CPT, ATP luminescence, 48 h; Potency, µM (top dose mostly 46.2 µM), without a hit: top-dose activity change, negative = growth inhibition, actives largely listed as inhibitors; hit rate 12% among 420,000; AID 686979, 2013; further: potency means the concentration at half of the fitted maximal effect; nearly all actives have a fitted effect of over 55% in size
#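 Cell growth measured by CellTiter-Glo luminescence after a minimum 48 h, 37 C compound exposure with 20 nM CPT in Tdp1-knockout DT40 cells stably expressing hTDP1, seeded 400/well; qHTS titration format.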
# The depositor's hits bear a star; ? = inconclusive; nt = not tested or not shown; [ ] = remark or other dose. Unless noted, the call rests on the fitted dose curve; in most records, active means well fitted curve in the direction sought with a large enough effect; inconclusive means small, poorly fitted or top-dose-only effect, or another doubt; inactive means no such curve, though single readings can be large; an effect the other way counts as inactive or inconclusive. Unless noted, on the % scale 0 is the no-effect control and ±100 the full control effect.
SMILES,IL-1B inflam inh,HT1080NT lethal,TDP1 cell noCPT,HT1080 IDH1KD tx,TDP1 cell CPT
Cc1ccc(C(=O)OCC(=O)N(CC(C)C)c2c(N)n(Cc3ccccc3)c(=O)[nH]c2=O)o1,-4,0%,-9%,-3%,-5%
CCOC(=O)C1CCCN(C(=O)C2CCN(Cc3nc(-c4ccc(Cl)cc4)oc3C)CC2)C1 (centres undefined),-24,-2%,21µM*,-10%,?
Cc1ccc(NC(=S)NCc2ccccc2)cc1S(=O)(=O)N1CCCCC1,-22,-10%,?,-8%,?
CCc1ccc(CNC(=O)c2ccc(-n3c(C)cc4c3CCC(C)C4)cc2)cc1 (centres undefined),nt,nt,21µM*,nt,16µM*
Cc1ccc(NS(=O)(=O)c2cc3c4c(cccc4c2)C(=O)NC3=O)cc1C,-20,7.3µM*,8.2µM*,5.2µM*,6.5µM*
CCCCc1nn2c(=O)cc(COC(=O)c3ccc(NC(=O)C(CC)CC)cc3)nc2s1,nt,nt,-14%,nt,-17%
COc1ccc(NS(=O)(=O)c2cc(NC(=O)c3ccc(=O)[nH]n3)ccc2C)cc1,47,26µM*,18µM*,?,18µM*
Cc1ccc(NC(=O)CN(Cc2ccco2)Cc2ccccc2O)cc1C,-62*,?,?,?,?
CC(C)(C)c1nc2c(Br)cc(Br)cc2c(=O)o1,2,26%,?,22%,0%
Cc1cccc(N=C2NC(=O)/C(=C/C=C/c3ccco3)S2)c1,-10,-12%,23µM*,-28%,13µM*
CC(=O)Oc1ccc(N(C(C)=O)S(=O)(=O)c2ccc(C)cc2C)c2ccccc12,88,?,?,-7%,23µM*
C=C[C@]1(C)Cc2occ(C)c2C[C@H]1C(=C)C(=O)O,nt,nt,-4%[9.04 µM],nt,-4%[9.04 µM]
CNC(=O)CSc1nc(N)c2c3c(sc2n1)CCC3,-1,11%,2%,-23%,2%
CCN1CCN(c2ccc(S(=O)(=O)N3CCCCC3)cc2NC(=O)/C=C/c2cc(OC)ccc2OC)CC1,-98*,-27%,?,-22%,16µM*
CCn1nnnc1SCC(=O)c1cccc(OC)c1,-4,2%,?,5%,?
COc1ccc(-c2noc(CN3CCCCC3)n2)cc1OC,8,8%,-14%,7%,-7%
CCOc1cc(N2CCOCC2)c(OCC)cc1NC(=O)c1[nH]c(C)c(C(C)=O)c1C,18,1%,5.8µM*,6%,8.2µM*
COc1ccc(CCNC(=O)Cn2c(=O)nc(-c3ccccc3F)c3cc(Cl)ccc32)cc1OC,nt,nt,-27%,nt,-7%
O=C(Cc1ccc(Br)cc1)NO,nt,-13%,?,0%,?
O=C(c1ccc(Cn2c(=O)[nH]c3ccccc3c2=O)cc1)N1CCN(c2ccc(F)cc2)CC1,-20,-20%,?,-21%,?
O=C(c1ccco1)N1N=C(c2ccc(Br)cc2)CC1(O)C(F)(F)F (centres undefined),-63*,-7%,?,?,-2%
CC1N(C(=O)N2CCOCC2)CCN1S(=O)(=O)c1ccc(Cl)cc1 (centres undefined),19,20%,-4%,25%,1%
COc1ccc(C(=O)NCc2ccccc2)cc1S(=O)(=O)N1CCCc2ccccc21,5,-6%,?,-19%,16µM*
COc1ccc(NC(=O)N(C)C[C@@H]2OCc3ccccc3-c3c(n(C)c4ccccc34)C(=O)N([C@H](C)CO)C[C@H]2C)c(OC)c1,?,-23%,?,-21%,15µM*
CC1COc2ccccc2N1S(=O)(=O)c1cc(Cl)ccc1Cl (centres undefined),25,-30%,?,-1%,-22%
SMILES,IL-1B inflam inh,HT1080NT lethal,TDP1 cell noCPT,HT1080 IDH1KD tx,TDP1 cell CPT
O=C(COc1ccc(Br)cc1)N1CCOCC1,-7,-4%,-16%,-2%,-11%
COc1ccc(/C=C/C(=O)OCC(=O)c2ccc3c(c2)NC(=O)CO3)c(OC)c1,-52*,?,4%,-15%,-8%
COc1cc(C(=O)NC2CCN(C)CC2)ccc1Nc1ncc2c(n1)N(C1CCCCC1)CCC(=O)N2C,4,?,0.58µM*,4.6µM*,0.92µM*
COc1ccc(C(=O)CSc2nc3ncccc3[nH]2)cc1OC,-9,2%,?,2%,-25%
O=C(O)c1cccc(Cn2c(Cl)c(/C=N/NC(=O)c3ccc(O)cc3)sc2=O)c1,-4,2%,-11%,-2%,1%
O=C(CSc1nccn1-c1cccc(Cl)c1)Nc1ccc2c(c1)OCO2,nt,nt,-25%,nt,?
COc1ccc(NC(=O)CC2C(=O)N(c3ccccc3)C(=O)N2CCc2sccc2C)cc1 (centres undefined),nt,nt,16µM*,nt,?
COc1ccc(C(=O)N2CCCC(c3cc(C(=O)Nc4ccccc4)no3)C2)cc1 (centres undefined),-9,4%,?,-7%,-6%
Cc1ccc(CN2CCN(C3CCNCC3)C(=O)C2=O)cc1,nt,nt,0%,nt,-13%
CN(C)C1=NC[C@H](Cc2ccccc2)N1CC1CCCCC1,-11,0%,12µM*,-4%,13µM*
O=c1c2c3nc4ccccc4nc3n(/N=C/c3ccccn3)c2ncn1-c1ccccc1,?,5.8µM*,?,?,2.6µM*
CC(C)(C)NC(=O)C(c1ccccc1F)n1c(=O)c(-c2cc3ccccc3[nH]2)nc2ccccc21 (centres undefined),4,-15%,13µM*,?,?
COc1ccc(N(C(=O)Cn2nnc3ccccc32)C(C(=O)NCc2ccco2)c2ccc(C)o2)cc1 (centres undefined),-12,13%,-30%,5%,-24%
CCN(CC)C(=O)CSc1ncccc1-c1nc2ccccc2[nH]1,8,8%,-11%,0%,-20%
C=CC[C@H](CC(=O)OC(C)(C)C)C(=O)OC[C@@H]1CCCN1C(=O)[C@@H](CC=C)CC(=O)N[C@H](CO)Cc1ccccc1,-1,3%,?,12%,16µM*
CCN(CC)CCCNC(=O)c1ccc2c(c1)NC(=O)C(CS(=O)(=O)Cc1ccc(F)cc1Cl)N2 (centres undefined),nt,nt,-2%,nt,-15%
COc1ccc(/C=N/NC(=S)Nc2cc(S(=O)(=O)N3CCOCC3)ccc2N2CCOCC2)cc1O,0,21µM*,?,16µM*,9.2µM*
COc1cccc(OCCOc2ccc(/C=C3\C(=N)N4N=C(S(C)(=O)=O)SC4=NC3=O)cc2OC)c1,1,2%,-3%,0%,-13%
CCc1ccccc1N(C)C(=O)c1cn(CC(C)C)c(=O)c2cc(OC)c(OC)cc12,nt,nt,10µM*,nt,10µM*
O=C(Nc1ccc(Oc2ccccc2)nc1)[C@H]1O[C@@H](n2ccc(=O)[nH]c2=O)[C@H](O)[C@@H]1O,0,21%,-6%,17%,-12%
O=C(c1cccc(Cl)c1)N1CCN(c2ccccn2)CC1,0,26%,-26%,12%,-25%
Cc1ccc(C)c(OCC(O)CN2CCC(C)CC2)c1C (centres undefined),24,-1%,21µM*,0%,?
